For one sequence, binding signal results are on record in PMC7862700, “An all-to-all approach to the identification of sequence-specific readers for epigenetic DNA modifications on cytosine”.

Holding throughout (test): DAPPL (digital affinity profiling via proximity ligation, sequencing); 10 mM Tris-HCl pH 7.5, 50 mM NaCl, 1 mM DTT, 4% glycerol, room temperature, 30 min; GST-TFs on glutathione beads, 16-mer random dsDNA library, 0.1% formaldehyde crosslink after washing; high values mean tight binding
Conditions in all cases: protein: recombinant; tags: N-terminal GST; dsDNA, one strand shown

For one assay, the target named is T1, ELK1 (Homo sapiens, UniProt P19419 1-428).
T1 sequence: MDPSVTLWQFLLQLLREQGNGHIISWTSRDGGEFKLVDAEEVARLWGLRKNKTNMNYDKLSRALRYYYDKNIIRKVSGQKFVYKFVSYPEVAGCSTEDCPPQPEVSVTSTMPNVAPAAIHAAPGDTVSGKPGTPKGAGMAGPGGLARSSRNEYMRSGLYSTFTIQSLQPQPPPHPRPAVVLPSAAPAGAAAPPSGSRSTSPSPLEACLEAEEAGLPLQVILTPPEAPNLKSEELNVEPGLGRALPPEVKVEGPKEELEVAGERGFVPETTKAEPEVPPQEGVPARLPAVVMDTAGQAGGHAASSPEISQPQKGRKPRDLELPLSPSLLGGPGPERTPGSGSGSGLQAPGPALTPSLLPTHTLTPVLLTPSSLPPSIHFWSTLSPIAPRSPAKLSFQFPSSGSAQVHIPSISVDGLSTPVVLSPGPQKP
An outline of the steps:
(§1)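 Human transcription factors were made in yeast as GST fusions, captured on glutathione beads and barcoded with DNA. With a tag-only sample included, the pool was incubated with 200 nmole of a random double-stranded 16-mer DNA library in Tris/NaCl/DTT/glycerol buffer at room temperature for 30 min, then crosslinked with 0.1% formaldehyde after washing, ligated by proximity, amplified and sequenced. For binding signal, each hexamer's read frequency for a factor is divided by its frequency for the tag-only sample.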

For a further assay, the target named is T2, GABPA (Homo sapiens, UniProt Q06546 1-454).
T2 sequence: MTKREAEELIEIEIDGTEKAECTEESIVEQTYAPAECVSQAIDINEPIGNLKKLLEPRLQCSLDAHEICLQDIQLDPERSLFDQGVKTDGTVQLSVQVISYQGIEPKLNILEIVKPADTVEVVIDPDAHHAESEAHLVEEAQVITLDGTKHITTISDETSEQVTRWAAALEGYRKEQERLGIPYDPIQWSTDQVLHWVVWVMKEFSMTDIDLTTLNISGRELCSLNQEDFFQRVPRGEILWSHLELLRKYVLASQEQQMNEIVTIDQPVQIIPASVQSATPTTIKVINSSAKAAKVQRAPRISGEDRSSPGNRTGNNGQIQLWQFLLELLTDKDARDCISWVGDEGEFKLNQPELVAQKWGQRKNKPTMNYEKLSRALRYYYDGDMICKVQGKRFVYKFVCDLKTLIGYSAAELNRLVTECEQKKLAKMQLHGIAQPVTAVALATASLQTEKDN
The method, boiled down: as §1

The next assay deals with T3, ERG (Homo sapiens, UniProt P11308 1-479).
T3 sequence: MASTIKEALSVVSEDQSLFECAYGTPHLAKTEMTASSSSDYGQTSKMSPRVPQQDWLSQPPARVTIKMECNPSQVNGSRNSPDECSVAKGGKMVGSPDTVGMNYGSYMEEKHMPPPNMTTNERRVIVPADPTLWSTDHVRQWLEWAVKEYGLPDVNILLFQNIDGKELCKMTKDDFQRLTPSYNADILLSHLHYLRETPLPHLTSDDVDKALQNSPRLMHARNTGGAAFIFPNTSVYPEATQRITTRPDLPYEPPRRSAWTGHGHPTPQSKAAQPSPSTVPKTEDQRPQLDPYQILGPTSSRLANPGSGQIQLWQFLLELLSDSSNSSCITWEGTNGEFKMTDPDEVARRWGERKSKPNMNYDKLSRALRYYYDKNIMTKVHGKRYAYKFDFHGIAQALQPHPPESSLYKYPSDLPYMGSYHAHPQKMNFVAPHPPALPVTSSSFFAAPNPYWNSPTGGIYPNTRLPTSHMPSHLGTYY
The method, boiled down:
as §1

The next assay concerns the target ELF1 (Homo sapiens, UniProt P32519 1-619). The method, boiled down:
as §1

Another assay concerns the target T4, EHF (Homo sapiens, UniProt Q9NZC4 1-300).
T4 sequence: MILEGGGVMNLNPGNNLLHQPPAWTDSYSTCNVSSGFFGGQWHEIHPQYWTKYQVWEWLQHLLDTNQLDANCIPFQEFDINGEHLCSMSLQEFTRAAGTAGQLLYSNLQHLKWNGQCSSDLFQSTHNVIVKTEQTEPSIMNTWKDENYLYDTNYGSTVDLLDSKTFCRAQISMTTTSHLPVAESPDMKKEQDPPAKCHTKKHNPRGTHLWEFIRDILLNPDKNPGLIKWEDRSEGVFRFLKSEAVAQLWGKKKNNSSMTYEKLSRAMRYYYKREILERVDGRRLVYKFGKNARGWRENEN
An outline of the steps: as §1

In the next assay the target is SPIB (Homo sapiens, UniProt Q01892 1-262). An outline of the steps:
as §1

Another assay addresses ELF4 (Homo sapiens, UniProt Q99607 1-663). An outline of the steps:
as §1

The target of another assay is T5, ELK4 (Homo sapiens, UniProt P28324-2 1-405).
T5 sequence: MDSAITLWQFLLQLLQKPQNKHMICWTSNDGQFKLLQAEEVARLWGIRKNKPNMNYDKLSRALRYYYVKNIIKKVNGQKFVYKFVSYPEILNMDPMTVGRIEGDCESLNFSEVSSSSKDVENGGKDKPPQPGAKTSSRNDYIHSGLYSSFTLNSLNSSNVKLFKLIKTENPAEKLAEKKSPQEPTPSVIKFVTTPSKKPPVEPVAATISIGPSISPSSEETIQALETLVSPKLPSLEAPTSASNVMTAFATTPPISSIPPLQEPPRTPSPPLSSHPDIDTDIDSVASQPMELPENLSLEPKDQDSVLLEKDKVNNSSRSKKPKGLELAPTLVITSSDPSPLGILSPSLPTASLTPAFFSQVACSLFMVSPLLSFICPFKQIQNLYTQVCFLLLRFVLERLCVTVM
The method, boiled down: as §1

The target of a further assay is ETV1 (Homo sapiens, UniProt P50549 1-477). An outline of the steps: as §1
ETV1, sequence (P50549 whole entry): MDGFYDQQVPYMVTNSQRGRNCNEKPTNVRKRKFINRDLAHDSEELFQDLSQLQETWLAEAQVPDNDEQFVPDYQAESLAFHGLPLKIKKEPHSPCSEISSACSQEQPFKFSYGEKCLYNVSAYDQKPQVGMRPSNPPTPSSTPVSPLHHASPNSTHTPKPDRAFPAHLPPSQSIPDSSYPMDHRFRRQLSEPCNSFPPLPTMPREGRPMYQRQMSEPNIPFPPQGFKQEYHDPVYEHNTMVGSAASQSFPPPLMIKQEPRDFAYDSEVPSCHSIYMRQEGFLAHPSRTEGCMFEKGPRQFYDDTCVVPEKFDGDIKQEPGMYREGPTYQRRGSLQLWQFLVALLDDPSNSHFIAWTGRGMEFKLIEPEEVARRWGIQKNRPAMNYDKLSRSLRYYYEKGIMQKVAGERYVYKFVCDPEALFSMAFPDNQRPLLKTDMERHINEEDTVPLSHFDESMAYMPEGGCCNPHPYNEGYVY
For a further assay, the target named is T6, ERF (Homo sapiens, UniProt P50548 1-548).
T6 sequence: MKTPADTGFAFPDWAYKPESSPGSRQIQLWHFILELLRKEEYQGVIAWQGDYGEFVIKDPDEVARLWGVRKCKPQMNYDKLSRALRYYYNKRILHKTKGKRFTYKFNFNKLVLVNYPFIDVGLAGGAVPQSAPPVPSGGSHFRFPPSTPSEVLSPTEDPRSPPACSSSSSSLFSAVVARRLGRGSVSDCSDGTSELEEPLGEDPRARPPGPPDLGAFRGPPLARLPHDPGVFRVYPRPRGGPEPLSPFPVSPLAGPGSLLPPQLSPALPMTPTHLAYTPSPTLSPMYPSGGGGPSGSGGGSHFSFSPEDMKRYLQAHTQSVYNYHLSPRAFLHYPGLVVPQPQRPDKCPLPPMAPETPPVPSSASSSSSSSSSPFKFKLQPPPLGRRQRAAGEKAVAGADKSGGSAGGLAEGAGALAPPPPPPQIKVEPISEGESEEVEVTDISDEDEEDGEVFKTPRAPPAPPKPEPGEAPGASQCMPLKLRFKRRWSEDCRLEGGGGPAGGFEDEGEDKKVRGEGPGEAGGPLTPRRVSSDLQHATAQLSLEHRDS
The method, boiled down:
as §1

The next assay addresses T7, ETV3L (Homo sapiens, UniProt Q6ZN32 1-361).
T7 sequence: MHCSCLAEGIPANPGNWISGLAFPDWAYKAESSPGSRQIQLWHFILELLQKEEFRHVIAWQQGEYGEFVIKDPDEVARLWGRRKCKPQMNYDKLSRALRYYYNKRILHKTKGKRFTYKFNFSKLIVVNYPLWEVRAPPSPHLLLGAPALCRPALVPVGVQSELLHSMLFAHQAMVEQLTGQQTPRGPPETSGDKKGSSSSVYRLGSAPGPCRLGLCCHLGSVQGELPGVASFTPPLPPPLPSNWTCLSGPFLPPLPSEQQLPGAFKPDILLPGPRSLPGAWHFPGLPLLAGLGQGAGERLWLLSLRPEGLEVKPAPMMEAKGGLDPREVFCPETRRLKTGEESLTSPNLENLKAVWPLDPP
An outline of the steps:
as §1

The target of a further assay is T8, ETS2 (Homo sapiens, UniProt P15036 1-469).
T8 sequence: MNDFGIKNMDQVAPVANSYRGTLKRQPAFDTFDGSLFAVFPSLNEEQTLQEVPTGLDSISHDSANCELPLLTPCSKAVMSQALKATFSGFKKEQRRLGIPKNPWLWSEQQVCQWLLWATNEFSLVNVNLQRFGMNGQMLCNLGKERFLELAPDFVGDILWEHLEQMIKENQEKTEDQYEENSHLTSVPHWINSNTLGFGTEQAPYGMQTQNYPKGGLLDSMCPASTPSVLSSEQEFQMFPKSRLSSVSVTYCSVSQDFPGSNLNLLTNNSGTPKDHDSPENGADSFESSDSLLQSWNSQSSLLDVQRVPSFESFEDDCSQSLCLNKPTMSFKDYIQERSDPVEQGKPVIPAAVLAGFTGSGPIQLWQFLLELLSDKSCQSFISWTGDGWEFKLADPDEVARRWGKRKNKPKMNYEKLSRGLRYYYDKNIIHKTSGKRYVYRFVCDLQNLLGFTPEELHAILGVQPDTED
The method, boiled down:
as §1

For another assay, the target named is T9, ETV7 (Homo sapiens, UniProt Q9Y603 1-341).
T9 sequence: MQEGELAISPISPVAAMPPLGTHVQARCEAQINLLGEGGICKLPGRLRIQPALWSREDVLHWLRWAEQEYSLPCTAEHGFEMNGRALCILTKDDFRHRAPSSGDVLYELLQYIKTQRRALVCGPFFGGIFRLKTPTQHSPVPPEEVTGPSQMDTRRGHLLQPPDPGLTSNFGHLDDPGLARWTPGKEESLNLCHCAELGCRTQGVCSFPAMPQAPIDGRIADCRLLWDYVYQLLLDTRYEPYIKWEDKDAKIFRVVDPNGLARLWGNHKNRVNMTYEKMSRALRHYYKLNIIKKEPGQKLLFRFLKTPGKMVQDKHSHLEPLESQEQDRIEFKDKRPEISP
An outline of the steps: as §1

The target of a further assay is T10, ETV3 (Homo sapiens, UniProt P41162-2 1-143).
T10 sequence: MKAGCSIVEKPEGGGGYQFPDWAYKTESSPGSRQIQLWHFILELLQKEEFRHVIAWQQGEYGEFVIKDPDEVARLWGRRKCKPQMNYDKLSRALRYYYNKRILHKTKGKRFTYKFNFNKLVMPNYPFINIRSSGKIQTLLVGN
An outline of the steps: as §1

The target in a further assay is ETV6 (Homo sapiens, UniProt P41212 1-452). An outline of the steps: as §1
ETV6, sequence (P41212 whole entry): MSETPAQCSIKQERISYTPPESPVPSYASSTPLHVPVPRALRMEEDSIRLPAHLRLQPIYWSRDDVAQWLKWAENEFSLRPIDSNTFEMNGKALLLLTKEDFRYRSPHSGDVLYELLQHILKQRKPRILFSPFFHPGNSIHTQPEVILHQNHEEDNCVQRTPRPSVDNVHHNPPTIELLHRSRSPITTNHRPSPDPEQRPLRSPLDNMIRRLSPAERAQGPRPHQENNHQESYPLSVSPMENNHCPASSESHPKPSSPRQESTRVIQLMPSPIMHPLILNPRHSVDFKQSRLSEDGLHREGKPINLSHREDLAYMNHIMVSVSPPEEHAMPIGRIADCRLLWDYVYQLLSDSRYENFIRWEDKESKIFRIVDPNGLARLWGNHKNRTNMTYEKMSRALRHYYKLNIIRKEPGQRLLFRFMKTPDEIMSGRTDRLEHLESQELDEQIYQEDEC

SPIB, sequence (Q01892 whole entry): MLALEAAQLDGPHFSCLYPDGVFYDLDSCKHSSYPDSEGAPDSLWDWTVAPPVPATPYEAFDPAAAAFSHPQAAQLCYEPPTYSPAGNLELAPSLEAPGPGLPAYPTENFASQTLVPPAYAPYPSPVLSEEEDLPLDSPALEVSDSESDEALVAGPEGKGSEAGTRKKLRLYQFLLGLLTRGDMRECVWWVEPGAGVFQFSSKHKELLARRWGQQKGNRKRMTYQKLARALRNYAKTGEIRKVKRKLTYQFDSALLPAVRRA
ELF4, sequence (Q99607 whole entry): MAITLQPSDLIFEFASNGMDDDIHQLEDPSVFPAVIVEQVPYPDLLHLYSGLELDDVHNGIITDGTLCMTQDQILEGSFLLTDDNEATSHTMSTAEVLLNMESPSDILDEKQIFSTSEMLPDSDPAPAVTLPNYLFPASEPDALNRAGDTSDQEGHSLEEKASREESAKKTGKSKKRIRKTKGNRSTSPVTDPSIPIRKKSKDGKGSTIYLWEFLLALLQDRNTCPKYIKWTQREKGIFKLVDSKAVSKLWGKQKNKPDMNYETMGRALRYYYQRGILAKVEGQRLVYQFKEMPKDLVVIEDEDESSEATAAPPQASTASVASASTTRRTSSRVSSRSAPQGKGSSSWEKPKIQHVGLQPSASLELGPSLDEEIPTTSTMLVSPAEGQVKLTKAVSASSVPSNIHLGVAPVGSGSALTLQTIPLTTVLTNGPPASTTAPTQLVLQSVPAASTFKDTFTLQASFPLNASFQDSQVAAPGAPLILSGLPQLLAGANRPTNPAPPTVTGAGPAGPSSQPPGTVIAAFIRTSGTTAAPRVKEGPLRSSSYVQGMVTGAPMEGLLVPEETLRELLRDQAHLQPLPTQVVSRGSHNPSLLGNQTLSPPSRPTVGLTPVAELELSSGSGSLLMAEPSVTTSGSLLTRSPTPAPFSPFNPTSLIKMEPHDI
ELF1, sequence (P32519 whole entry): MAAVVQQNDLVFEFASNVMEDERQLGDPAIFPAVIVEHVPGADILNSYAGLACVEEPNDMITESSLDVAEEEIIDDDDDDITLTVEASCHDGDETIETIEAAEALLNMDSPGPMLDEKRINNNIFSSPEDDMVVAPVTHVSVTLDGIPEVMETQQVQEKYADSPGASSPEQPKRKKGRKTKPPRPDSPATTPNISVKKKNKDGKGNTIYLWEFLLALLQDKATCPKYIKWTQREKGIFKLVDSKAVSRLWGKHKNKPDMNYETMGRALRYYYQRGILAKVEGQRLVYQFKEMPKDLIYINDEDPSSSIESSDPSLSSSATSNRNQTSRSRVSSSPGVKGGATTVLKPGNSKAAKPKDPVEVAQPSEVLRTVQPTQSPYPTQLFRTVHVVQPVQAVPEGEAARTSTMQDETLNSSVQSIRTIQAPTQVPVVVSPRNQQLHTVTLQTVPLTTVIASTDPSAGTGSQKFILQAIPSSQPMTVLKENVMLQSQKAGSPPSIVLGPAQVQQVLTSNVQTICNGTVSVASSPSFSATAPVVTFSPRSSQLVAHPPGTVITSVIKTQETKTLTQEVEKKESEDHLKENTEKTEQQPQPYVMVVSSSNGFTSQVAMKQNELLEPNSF

TCAGCT: the binding signal with ELK1 is 1 fold enrichment (6-mer frequency, TF over GST control); in the assay with GABPA, 1.04 fold enrichment (6-mer frequency, TF over GST control); with ERG it was 1.06 fold enrichment (6-mer frequency, TF over GST control); with ELF1, 1.12 fold enrichment (6-mer frequency, TF over GST control); in the assay with EHF, 1.11 fold enrichment (6-mer frequency, TF over GST control); with SPIB, 1.09 fold enrichment (6-mer frequency, TF over GST control). The binding signal with ELF4 was 1.03 fold enrichment (6-mer frequency, TF over GST control); with ELK4, 1.14 fold enrichment (6-mer frequency, TF over GST control); in the assay with ETV1 it was 1.14 fold enrichment (6-mer frequency, TF over GST control); with ERF, 1.09 fold enrichment (6-mer frequency, TF over GST control); in the assay with ETV3L it was 1.09 fold enrichment (6-mer frequency, TF over GST control); in the assay with ETS2 it was 1.14 fold enrichment (6-mer frequency, TF over GST control). For the same sequence, the binding signal was 1.01 fold enrichment (6-mer frequency, TF over GST control) in the assay with ETV7; 1.05 fold enrichment (6-mer frequency, TF over GST control) with ETV3; 1.04 fold enrichment (6-mer frequency, TF over GST control) in the assay with ETV6.
